Bioassay records (PubChem)
An excerpt weighted towards active compounds, which were near 19% of everything screened.
TDP1 cell CPT: growth inhibition of DT40 Tdp1-/-;hTDP1 cells with camptothecin (screen for TDP1 inhibitors); chicken DT40 Tdp1-/-;hTDP1 cells + 20 nM CPT, ATP luminescence, 48 h; Potency, µM (titrated, usually from 46.2 µM), actives largely listed as inhibitors; 12% of 420,000 active; further: nearly all actives have a fitted effect of over 55% in size
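Cell growth measured by CellTiter-Glo luminescence after a minimum 48 h, 37 C compound exposure with 20 nM CPT in Tdp1-knockout DT40 cells stably expressing hTDP1, seeded 400/well; qHTS titration format.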
HT1080NT lethal: kills 2HG-producing HT-1080-NT fibrosarcoma cells; HT-1080-NT fibrosarcoma viability, CellTiter-Glo ATP luminescence, 48 h; Potency, µM (doses to about 46.1 µM), most hits filed as cytotoxic; 1.6% of 360,000 active; AID 686970;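 further: NT is the 2HG producing partner of a matched IDH1 knockdown line; nearly all actives have a fitted effect of over 55% in size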
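Read-out is CellTiter-Glo luminescence after 10 minutes at room temperature, following 48 hours' compound treatment of HT-1080-NT cells (750 cells/well, RPMI, 5% FBS, 37 degrees C).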
KB-3-1 tox: KB-3-1 parental cell cytotoxicity | 1.4% of 400,000 active | KB-3-1 viability, CellTiter-Glo ATP luminescence, 72 h | Potency, µM (doses to about 46.1 µM), most hits filed as cytotoxic | AID 1347075; further: nearly all actives have a fitted effect of over 60% in size
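KB-3-1 parental drug-naive adenocarcinoma cells in DMEM/10% FBS, incubated 72 h at 37 C with pin-transferred compounds across a concentration series. Viability by CellTiter-Glo luminescence; concentration-response curves fitted after normalization.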
HT1080 IDH1KD tx: HT-1080 IDH1 knockdown cell toxicity (counter line). 2% of 360,000 active. HT-1080 IDH1 knockdown viability, ATP luminescence, 48 h. Potency, µM (series often up to 46.1 µM), most hits filed as cytotoxic
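IDH1KD HT-1080 cells, 750/well, RPMI + 5% FBS; compound pinned after 2 h settling; 48 h, 37 °C; CellTiter-Glo luminescence; % activity normalised to DMSO and no-cell wells; curves fitted, classed by r2 and efficacy.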
TDP1 cell noCPT: qHTS for Inhibitors of human tyrosyl-DNA phosphodiesterase 1 (TDP1): qHTS in cells in absence of CPT; DT40 Tdp1-/- hTDP1 cells, no CPT, ATP luminescence, 48 h; Potency, µM (series often up to 46.2 µM), most hits filed as inhibitors; 15% of 420,000 active; AID 686978, 2013; further: nearly all actives have a fitted effect of over 55% in size
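Chicken DT40 Tdp1-/- cells stably complemented with human TDP1 were seeded at 400 cells/well with DMSO in place of 20 nM camptothecin. After compound pinning, cells grew at least 48 hr at 37 °C; viability read by CellTiter-Glo luminescence.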
KB-V1 cytotox: KB-V1 MDR subline cytotoxicity; Potency, µM (highest dose often 46.1 µM), most hits filed as cytotoxic; KB-V1 MDR cells viability, CellTiter-Glo, 72 h; 3.4% of 400,000 active; further: nearly all actives have a fitted effect of over 60% in size
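Cytotoxicity via CellTiter-Glo luminescence after 72 h compound exposure at 37 degrees C. Cells: drug-selected KB-V1 line, DMEM phenol-red free plus 10% FBS. Compounds tested at multiple concentrations; normalized data fitted to concentration-effect curves.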
Hits are given with their value; 0 = inactive; ? = inconclusive; - = no result given; [ ] = remark or other dose. The call rests on the fitted dose curve; in most records, active means well fitted curve in the direction sought with a large enough effect; inconclusive means small, poorly fitted or top-dose-only effect, or another doubt; inactive means no such curve, though single readings can be large; an effect the other way counts as inactive or inconclusive.

SMILES | TDP1 cell CPT | HT1080NT lethal | KB-3-1 tox | HT1080 IDH1KD tx | TDP1 cell noCPT | KB-V1 cytotox
C[C@@H]1c2ccccc2CN1CC1=NCCN1 | ? | - | - | - | 0 | -
O=c1nc(-c2ccccc2)c2cc(Cl)ccc2[nH]1 | ? | 0 | 0 | 0 | 1.3µM | 0
O=C(O)Cn1c(SCCOc2ccccc2F)nc2ccccc21 | ? | 0 | 0 | ? | 16.4µM | ?
COc1cccc(N(CC(=O)NCCSc2ccc(Cl)cc2)S(C)(=O)=O)c1 | 0 | 0 | 0 | 0 | 0 | 16µM
CCN(CC)C(=O)C1=C(C)N(CCCN2CCCC2=O)C(=O)C(CC(=O)NC2CCCC2)C1 (centres undefined) | 0 | 0 | 0 | 0 | 0 | 0
COc1ccc(OC)c(NC(=O)C2(C)CCN2C(=O)CC2CC2)c1 (centres undefined) | 0 | 0 | 0 | 0 | ? | 0
CSc1ccc(CN(C)C(=O)CNC(=O)c2ccc3c(c2)OCO3)cc1 | 0 | 0 | 0 | 0 | ? | 21µM
COc1ccc(-n2nc(C(=O)NCC(=O)Nc3cccc(Cl)c3)c3ccccc3c2=O)cc1OC | 15µM | 0 | 0 | 0 | 15µM | 0
S=c1nc(-c2ccccc2)[nH]n1-c1ccccc1 | 0 | 0 | 0 | 0 | 23µM | ?
Cc1ccc(C2Oc3ccccc3C3=C2C(c2cccs2)n2ncnc2N3)cc1 (centres undefined) | ? | 21µM | 9.2µM | ? | ? | 0
CCCCC(CC)C(=O)Nc1cc(C(=O)NCCC)ccc1N1CCC2(CC1)CC(c1ccccc1)=NO2 (centres undefined) | 6.5µM | 0 | 0 | 0 | ? | 0
COC(=O)c1ccc(Oc2ccc3nnc(C)n3n2)cc1 | 0 | 0 | 0 | 0 | 0 | 0
COc1cccc(-c2ccc(C#N)c(SCC(=O)NCCc3ccccc3)n2)c1 | 0 | 0 | 0 | 0 | 0 | ?
CC[C@]12c3[nH]c4cc(-c5ccco5)ccc4c3CCN1C(=O)[C@@H](CC(=O)NCCC1=CCCCC1)C[C@@H]2C(=O)N1CCN(C(=O)c2ccco2)CC1 | 20.6µM | 0 | ? | 0 | 18.4µM | 0
Cc1nn(CCCC(=O)NCCc2ccccc2)c(=O)c2nn(-c3ccccc3)c(C)c12 | 0 | 0 | 0 | 0 | 0 | 0
CN(C)CCOC1c2ccccc2CCc2ccc3ccccc3c21 (centres undefined) | ? | 21µM | 0 | 16µM | 21µM | ?
Cc1cc2nccc(/C=C/c3ccc(N(C)C)cc3)c2cc1C | ? | - | 0 | - | ? | 0
CCOc1ccc(NC(=O)c2cnc(N3CCCC3)nc2C)cc1 | 0 | - | 0 | - | ? | 0
Oc1ccc(N=Nc2ccc3c(c2)OCCO3)c(O)c1 | ? | 0 | 0 | ? | ? | 0
O=C(Nc1nnc([C@H]2C[C@H](O)[C@@H](CO)O2)s1)C(c1ccccc1)c1ccccc1 | 0 | 0 | 0 | 0 | 0 | 0
CCNC(=S)N1CCC(C(N)=O)CC1 | 0 | 0 | 0 | 0 | 0 | 0
O=C(CSc1nnc(-c2ccccn2)n1Cc1ccco1)c1ccccc1 | ? | 0 | 0 | 0 | ? | ?
CN(CC(=O)Nc1ccc(Cl)cc1)C(=O)c1ccc(S(=O)(=O)Nc2ccccc2)cc1 | ? | 13µM | 0 | 16µM | ? | 0
CCOc1cccc(Cc2c[nH]c(=O)[nH]c2=O)c1 | 0 | 0 | 0 | 0 | 0 | 0
CSc1nc(N)c(C(=O)N(c2ccccc2)c2ccccc2)s1 | ? | 0 | 0 | 0 | ? | ?
SMILES | TDP1 cell CPT | HT1080NT lethal | KB-3-1 tox | HT1080 IDH1KD tx | TDP1 cell noCPT | KB-V1 cytotox
CC1CCN(S(=O)(=O)c2ccc3c(c2)CCN3C(=O)Nc2ccccc2Br)CC1 | 0 | - | - | - | 0 | -
O=C(CCc1nc2sc3c(c2c(=O)[nH]1)CCCC3)Nc1ccccc1Cl | ? | 0 | 0 | 0 | ? | 0
Nc1cccc(-c2nc3ccc(C(=O)c4ccccc4)cc3[nH]2)c1 | 0.731µM | 13µM | 6.51µM | 10.3µM | 0.82µM | 3.66µM
CCc1ccc(NC(=O)CC2C(=O)N(c3ccc(Cl)cc3)C(=O)N2Cc2cccs2)cc1 (centres undefined) | 4.61µM | - | - | - | 4.11µM | -
O=C(C1CC1)N1CCC(C(O)(c2ccccc2)c2ccccc2)CC1 | 0 | 0 | 0 | 0 | 0 | 0
COc1cc(NC(=O)C(CC(C)C)NS(=O)(=O)c2ccc3c(c2)CCCC(=O)N3)cc(OC)c1 (centres undefined) | 0 | - | 0 | - | 0 | ?
COc1ccc(CNc2oc(COc3ccccc3)nc2C#N)cc1 | ? | 0 | 0 | 0 | ? | 18µM
NC(C(=O)O)[C@H](O)C(=O)O (some centres undefined) | 0 | - | - | - | 0 | -
CN(CC(=O)Nc1ccc(Cl)c(C(F)(F)F)c1)C(=O)CCN1C(=O)C2CCCCC2C1=O (centres undefined) | 23.1µM | 0 | 0 | 0 | 23.1µM | 0
COc1ccccc1OCC(=O)NNC(=O)C1CCN(c2ncnc3sc(C)c(C)c23)CC1 | ? | 0 | 0 | 0 | 13µM | 0
CCN(C(=O)Cn1nc(Cc2ccncc2)c2ccccc2c1=O)c1cccc(Cl)c1 | ? | - | 0 | - | 20.6µM | 0
CCOc1ccccc1NC(=O)c1cnccn1 | 0 | 0 | 0 | 0 | 0 | 0
COc1ccc(C2/C=C\CN(S(=O)(=O)/C=C/c3ccccc3)[C@H](Cc3ccccc3)C(=O)N2Cc2ccc(F)cc2)cc1 (some centres undefined) | ? | 0 | 0 | 0 | ? | 0
Cc1ccc(C)c(N(CC(=O)NC2CCCC2)C(=O)c2cc3cc4cc(C)ccc4nc3s2)c1 | 8.2µM | 0 | 0 | 0 | 11.2µM | ?
COc1ccc2nccc(/C=C/c3ccc(N(C)C)cc3)c2c1 | ? | - | 0 | - | 11.2µM | 0
COc1ccc(CNC(=O)C2(C)Cc3c(-c4ccc(C(N)=O)cc4)ccnc3O2)cc1OC (centres undefined) | 0 | ? | 0 | 0 | 0 | 0
Cc1oc(-c2cccc(Cl)c2)nc1CSc1nnc(C)n2c1cc1occc12 | 0 | - | 0 | - | 0 | 0
COc1cccc(NC(=O)c2ccn(C)n2)c1 | 0 | 0 | 0 | 0 | 0 | 0
CCOC(=O)c1c(C)[nH]c(C(=O)OCC(=O)N2CCN(S(=O)(=O)c3ccc(C)cc3C)CC2)c1C | ? | 0 | ? | 0 | ? | ?
